Data taken from PubChem BioAssay AID488969 (Vanderbilt High Throughput Screening Facility, 2010).
Over roughly 110,000 compounds, “z-score” has its median near -0.1; the highest 2% begin near 2. This is one part of a sample in which the highest values are shown more often than they occur. Activity calls are given as the source filed them.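 The calls were made as follows: active = z-score in the third read window above 3 or below -3; inactive = the rest.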

target: Metabotropic glutamate receptor 8 (Rattus norvegicus) (UniProt P70579); assay: mGluR8 Gi/Go-coupled signaling modulation – cell-based, rat, thallium flux, HTS, primary screen (AID 488969); details: HEK293 rat mGluR8, GIRK (G protein-gated inwardly rectifying potassium channel) thallium flux, FluoZin2; at 10 µM; stronger effect = higher value; submaximal glutamate (EC20) added with thallium
Sequence (P70579 whole entry, looked up): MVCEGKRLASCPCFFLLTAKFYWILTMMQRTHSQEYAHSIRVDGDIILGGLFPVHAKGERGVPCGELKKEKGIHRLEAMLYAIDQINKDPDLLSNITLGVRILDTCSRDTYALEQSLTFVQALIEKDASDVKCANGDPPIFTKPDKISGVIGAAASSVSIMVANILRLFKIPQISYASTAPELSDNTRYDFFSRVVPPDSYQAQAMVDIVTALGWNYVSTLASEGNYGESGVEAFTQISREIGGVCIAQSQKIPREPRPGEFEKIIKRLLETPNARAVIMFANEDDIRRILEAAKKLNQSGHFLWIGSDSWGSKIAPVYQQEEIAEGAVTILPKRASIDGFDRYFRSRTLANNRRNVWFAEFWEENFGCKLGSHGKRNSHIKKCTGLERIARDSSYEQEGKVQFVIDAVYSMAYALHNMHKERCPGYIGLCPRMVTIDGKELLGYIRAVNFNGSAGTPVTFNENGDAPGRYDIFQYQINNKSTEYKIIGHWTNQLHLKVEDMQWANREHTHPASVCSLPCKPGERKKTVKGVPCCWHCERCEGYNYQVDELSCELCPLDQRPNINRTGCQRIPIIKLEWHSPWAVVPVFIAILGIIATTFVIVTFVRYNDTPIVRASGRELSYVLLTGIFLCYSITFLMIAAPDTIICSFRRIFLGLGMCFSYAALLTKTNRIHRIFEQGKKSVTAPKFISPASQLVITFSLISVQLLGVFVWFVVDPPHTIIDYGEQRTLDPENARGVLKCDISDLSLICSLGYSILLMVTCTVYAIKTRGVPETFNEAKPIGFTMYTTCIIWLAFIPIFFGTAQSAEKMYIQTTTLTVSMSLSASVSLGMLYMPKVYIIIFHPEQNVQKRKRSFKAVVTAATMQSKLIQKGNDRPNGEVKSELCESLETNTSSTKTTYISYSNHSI

Compared with `CCN(CCCNC(=O)CCNC(=O)Cn1ccc2ccccc2c1=O)c1ccccc1`, `CCN(CC)c1ccc(NC(=O)CSc2nc3ccccc3c(=O)[nH]2)cc1` is higher in z-score: -0.46 for the first, -0.106 for the second.

Going from `CCN1CCN(Cc2c(O)ccc3c(=O)c(-c4ccc(OC)c(OC)c4)c(C)oc23)CC1` to `COc1ccccc1N1CCN(CC(=O)Nc2cc(F)ccc2C)CC1`, the z-score rises from -0.348 to 0.0403.

Compared with `Cc1ccc(Oc2c(C=O)c3ccccc3n2C)cc1`, `Clc1ccc(Oc2cnc3ccccc3n2)cc1` is higher in z-score: -0.989 for the first, -0.22 for the second.

First: CC1(C)CC(=O)N(CC(=O)NC2CCCC2)c2ccccc2S1(=O)=O
Second: CC(=O)NC(CC(=O)NC1CCCCCC1)c1ccccc1 (stereo not drawn)
The z-score of the first is lower: -0.29 for the first, 0.55 for the second.

Compared with `CCC(CC)C(=O)Nc1cc(OC)c(OC)cc1C(=O)O`, `COc1ccc(-c2nn(-c3ccccc3)cc2C(=O)O)cc1OC` is higher in z-score: -0.741 for the first, 0.191 for the second.

First: O=C(Nc1ccc(O)c(-c2nc3ccccc3o2)c1)C1(c2ccc(Br)cc2)CCCC1
Second: O=C(CSc1nc2nc3c(cc2c(=O)n1-c1ccccc1)CCCC3)Nc1ccccc1
The z-score of the first is higher: -0.297 for the first, -0.468 for the second.

Going from `CCOC(=O)CN(C(=O)c1ccccc1)c1ccccc1C` to `CC(=O)C1=C(C)NC(SCC(=O)c2ccccc2)=C(C#N)C1c1ccco1` (stereo not drawn), the z-score falls from -0.114 to -1.16.

Going from `CC1(C)CC(=O)C2=C(C1)OC(N)=C(C#N)C21C(=O)N(CN2CCOCC2)c2ccccc21` (stereo not drawn) to `CC(=O)Oc1ccc2oc(=O)c3c(c2c1)CCCN3C(=O)CN1CCN(c2ncccn2)CC1`, the z-score falls from -0.00502 to -0.26.

Compared with `CCc1ccc2nc(Nc3nc(COC)cc(=O)[nH]3)nc(C)c2c1`, `COCc1cc(=O)[nH]c(Nc2nc(C)c3cc(OC)ccc3n2)n1` is lower in z-score: 2.69 for the first, -0.401 for the second.

Going from `COCc1cc(=O)[nH]c(Nc2nc(C)c3ccccc3n2)n1` to `CCc1cc2c(=O)[nH]c(Cc3ccccc3)nc2s1`, the z-score rises from -0.43 to -0.371.

Going from `O=C(NCc1ccco1)c1sc(=S)n2c1[nH]c(=O)c1ccccc12` to `O=C(NCc1ccccc1)c1sc(=S)n2c1[nH]c(=O)c1ccccc12`, the z-score falls from 2.75 to -0.316.

Going from `Cc1ccc(-n2c(N)c(C(=O)NCc3ccco3)sc2=S)cc1` to `C=CCn1c(N)c(C(=O)NCc2ccco2)sc1=S`, the z-score rises from -0.322 to 0.688.

Going from `O=C(NCc1ccco1)c1sc2ccccc2c1Cl` to `Cc1ccc2c(Cl)cc(Cl)c(OCC(=O)NC(=O)NCc3ccco3)c2n1`, the z-score rises from -0.649 to -0.127.

Compared with `CCOC(=O)CC1=CSC2=NS(=O)(=O)CCN12`, `CCOCC(=O)Nc1c(C(=O)OCC)oc2ccccc12` is higher in z-score: -0.784 for the first, -0.215 for the second.

Compared with `COC(=O)c1ccc(COC(=O)c2ccc(CS(=O)(=O)c3ccc(C)cc3)cc2)cc1`, `CCN(CC)S(=O)(=O)c1ccc(NC(=O)COC(=O)c2ccc(-n3nc(C)cc3C)cc2)cc1` is higher in z-score: -0.331 for the first, 0.0126 for the second.

First: Cc1ccc2c(Cl)cc(Cl)c(OCC(=O)Nc3cc(S(=O)(=O)N(C)C)ccc3C)c2n1
Second: Cc1ccc2c(Cl)cc(Cl)c(OCC(=O)Nc3ccc(C)c(S(=O)(=O)N(C)C)c3)c2n1
The z-score of the first is lower: -0.0675 for the first, 2.31 for the second.

First: Cc1ccc2c(Cl)cc(Cl)c(OCC(=O)Nc3cccc(S(=O)(=O)N(C)C)c3)c2n1
Second: Cc1ccc2c(Cl)cc(Cl)c(OCC(=O)Nc3cc(C)on3)c2n1
The z-score of the first is higher: 0.415 for the first, 0.0628 for the second.

Compared with `Cc1ccc(S(=O)(=O)N(C)C)cc1NC(=O)COC(=O)CCC(=O)c1ccc(F)cc1`, `CN(C)S(=O)(=O)c1cccc(NC(=O)COC(=O)CCC(=O)c2ccc(F)cc2)c1` is higher in z-score: -0.39 for the first, -0.326 for the second.

First: Cc1ccc(NC(=O)CCNC(=O)c2ccccc2Cl)cc1S(=O)(=O)N(C)C
Second: Cc1ccc(NC(=O)Cc2c(Cl)cccc2Cl)cc1S(=O)(=O)N(C)C
The z-score of the first is lower: -0.00648 for the first, 1 for the second.

Going from `Cc1ccc(NC(=O)COC(=O)/C=C/c2ccco2)cc1S(=O)(=O)N(C)C` to `Cc1ccc(S(=O)(=O)N(C)C)cc1NC(=O)COC(=O)c1ccc2c(c1)OCO2`, the z-score rises from 1.23 to 1.63.

Going from `CCOc1cc(C)c(S(=O)(=O)NC2CCCCC2)cc1C` to `O=C(COc1ccc(S(=O)(=O)NC2CCCCC2)cc1Cl)Nc1ccc2c(c1)OCO2`, the z-score rises from -0.571 to 0.2.

First: O=c1c2ccccc2nc(COc2ccccc2)n1/N=C/c1c[nH]c2ccccc12
Second: COc1cccc(/C(O)=C2/C(=O)C(=O)N(Cc3ccco3)C2c2ccncc2)c1 (stereo not drawn)
The z-score of the first is lower: -0.533 for the first, -0.192 for the second.

Compared with `O=[N+]([O-])c1cc(Cl)cc(C2=NCCN2)c1`, `Cc1nn(CC(=O)Nc2cc(S(=O)(=O)N(C)C)ccc2Cl)c(C)c1[N+](=O)[O-]` is lower in z-score: 0.173 for the first, 0.164 for the second.

Going from `COc1ccc(N(CC(=O)NCc2ccccc2OC)S(=O)(=O)c2c(C)nn(C)c2C)cc1` to `Cc1nn(CC(=O)Nc2ccc(S(=O)(=O)N(C)C)cc2)c(C)c1[N+](=O)[O-]`, the z-score rises from -0.153 to -0.0283.

Going from `Cc1c(C(=O)O)cccc1-c1ccc(C=O)o1` to `Cc1ccc(NC(=O)COC(=O)c2ccc3c(c2)OCO3)cc1S(=O)(=O)N1CCCCC1`, the z-score falls from 0.12 to -0.401.

Compared with `Cc1cc(C)n(-c2ccc(C(=O)OCC(=O)Nc3ccc(S(=O)(=O)N4CCCCC4)cc3)cc2)n1`, `CC(C)CNS(=O)(=O)c1ccc(OCC(=O)Nc2ccc3c(c2)OCO3)c(Cl)c1` is lower in z-score: -0.00692 for the first, -0.19 for the second.

First: Cc1ccc(S(=O)(=O)CC(C)N2CCN(C3CCCCC3)CC2)cc1 (stereo not drawn)
Second: COc1ccccc1C(=O)COC(=O)c1ccccc1OCC(=O)Nc1ccc(SC(F)F)cc1
The z-score of the first is higher: 1.44 for the first, 1.1 for the second.

`CCn1c(N)c(C(=O)NCc2ccco2)sc1=S` was tested, and the z-score was 4.44 (active).
With `Cc1ccc(NC(=O)Cc2ccccc2Cl)cc1S(=O)(=O)N(C)C` the z-score was 12.9 (active).
`CCOCc1c(C(=O)OCC(=O)Nc2ccc(C)c(S(=O)(=O)N(C)C)c2)oc2ccccc12` was tested, and the z-score was 9.51 (active).
For `Cc1ccc(NC(=O)COC(=O)CCC(=O)c2ccc(Cl)cc2)cc1S(=O)(=O)N(C)C`, the z-score was 3.92 (active).
With `Cc1ccc2c(Cl)cc(Cl)c(OCC(=O)NCc3ccco3)c2n1` the z-score was 3.48 (active).
In the case of `CC(C)NS(=O)(=O)c1ccc(OCC(=O)Nc2ccc3c(c2)OCO3)c(Cl)c1`, the z-score is reported as 3.09 (active).
`Cc1nn(CC(=O)Nc2ccc(Cl)c(S(=O)(=O)N(C)C)c2)c(C)c1[N+](=O)[O-]` was tested, and the z-score was 4.55 (active).
`Cc1cc(C)n(-c2ccc(C(=O)OCC(=O)Nc3ccc(Cl)c(S(=O)(=O)N(C)C)c3)cc2)n1` was tested, and the z-score was 15.5 (active).
`CN(C)S(=O)(=O)c1cc(NC(=O)COC(=O)c2ccc3c(c2)OCO3)ccc1Cl` was tested, and the z-score was 10.1 (active).
